The campaign covered roughly 53,000 sequences. About 3,700 (7%) were called active. The entries come from a sample that favours actives as a whole. A number with no mark means an inactive call.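 The calls were made as follows: active = gene knockdowns whose robust z-score for IL-1 alpha signal is at least 2 or at most -2, so actives lie on both sides; inactive = the rest.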

The experiment in a line: Components of the Cytosolic LPS Sensing Pathway: Gene Identification via Genome-wide siRNA Screen.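 Also: robust z of the log signal after scaling to non-targeting control siRNA wells of the plate.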 The following applies: RAW264.7 macrophages, IL-1a HTRF, actives lie on both sides, screened at 100 nM (by protocol), cells primed 5 h with Pam3CSK4 first. The essentials:
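RAW264.7 mouse macrophages reverse-transfected with single siRNAs (100 nM final) for 48h, primed with Pam3CSK4 for 5 hours, then transfected with LipidA for 24 hour. Supernatant IL-1a read by HTRF; values normalized to negative-control median, log-transformed robust z-scores.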
As to GGCAGUUUCUUCUUCCAAATT against H1f1, the z-score is 2.89 (active). Under GCCCAUUAUGAAACUGAAGTT against Nfatc3 stands 1.45; under GGUGAAUUUCCUUCUACAUTT against Tas1r1, -1.56; under GGCCUUUACAUGUCCCAGCTT against BC002059, 0.456. As for GGGUAAUCAGAUUGAAAGATT against Dnah5, the z-score is 0.0753.

For the sequence GGGAUAAUAAUGUUGAUUGTT against Mrc1, the z-score was -0.152.

With GGACUGUUUUGUCUUGAAGTT against Gm5124, the z-score is -1.04. As to GGAAGUGGCUUUUUAUCAGTT against Arhgap6, the z-score was 2.05 (active). “GGCAUGGAAGGCUAAACAGTT against Slc25a17”: the z-score was -1.98. Consider GGCCCAGAACAGAAAACUCTT against Clec1a, for which the z-score was -0.582. GCUGGUUUCAUCCGCCAUATT against Dvl3: the z-score is 1.18. Next, GGUCCAAGUAAUGAACUCATT against Olfr155: -1.19; GAACAUGGAAAGCAGCAUUTT against Lce1m: -0.757; GCUUCAACAGUAAUAAUCGTT against Adamtsl1: 2.75 (active). For GGCUGUAUGACUCAGCUCUTT against Olfr711, the z-score was -0.912.

For GCUUUGUUUGAAAAUGCGATT against Nrde2, the z-score is -0.66. For the sequence GCUCUUGGGAUGGACGAUATT against Hmgcs1, the z-score is 4.73 (active). Under GGAGGUAUUUACCAAAGAUTT against Acer2 stands 0.453; under GGAACUUCAGAGUAAACCUTT against H2-T23, 0.096; under GGAUCUUUACAUCUCUAACTT against Krtap31-1, 1.58. On to GGGUAGGAGGAAAGUGUUCTT against Olfr1093, for which the z-score is 1.55. As for GGCCUGGUGCUACUUCUCATT against Fam160a2, the z-score is -0.0704.

Consider GGAUAACUGUAACAGCCCGTT against Ly6g6c, for which the z-score is -2.12 (active).

As to GGUAAAAUCACUUCAGAUCTT against Phb, the z-score is 2.23 (active).

For the sequence GGUAGCUAUUAAAGAAUCCTT against AW209491, the z-score is 1.12. For CCUGAAAGAUGCUCUCUAUTT against Inpp4b, the z-score was 4.27 (active). Consider GCAUUGACAAGAUAUCUAATT against Abhd17c, for which the z-score is 1.74. Turning to CCAAUUUGUCAAAACAAUCTT against Slit2, the z-score was 0.681.

Regarding AGCUGCUCUGAGUUAGAAATT against Scd2, the z-score is 0.934. Regarding GUGGAAGACUUCACCGGACTT against Arxes1, the z-score was 2.01 (active). Consider GCAUGUUUGGAUUGCUAUUTT against Olfr653, for which the z-score is 0.999. Next, CCAUAGGUAUGUUAAUCGATT against Polr1b: -0.426; GGUGGAAGCACAGAGUUGCTT against Prdm15: 2.14 (active); GGAGAGGAGUUCUUCAUUCTT against Adamts1: -1.38. Consider CCAUAAUUCAGCUAGACCUTT against Axin1, for which the z-score was 0.201. Take CCAUGGUACUAAUGUAAAUTT against Eef1e1: the z-score was 0.797. Next, GCAGCUCCCAAUCUCACUUTT against Ankrd34a: 0.171; CCGCAGUUGUCUUUCAAGATT against Dcaf1: 0.724. Next, GGGUAUUUUACCACUACUUTT against Psg23: 0.32; GGACAAGAGGUACACAAACTT against Eif3d: 2.83 (active); “GGCAAAAUCGUGAAAAUUCTT against Vwf”: -0.144. On to GUCACAGAAAGCUUAGUCCTT against Olfr427, for which the z-score was -2.93 (active). Consider CGCAGUCCUUGACAUUAAATT against Rab3a, for which the z-score was 0.0328. As for GGCGAUGGAAAGACUGCACTT against Hus1b, the z-score is 0.311. GGACAUUAAGAGUGGAAAGTT against Nucb1: the z-score is 0.777.

For GGGCAAAAUCGUGUCAAGCTT against Dpp9, the z-score was 0.253. Consider CCUAUACCCUGGAAAGGCATT against Pigz, for which the z-score is 1.59.

With CGGCUUCUCUCUUUACACATT against Fosb, the z-score was 2.51 (active). Under GGGUUAUGAAGAGAAACUUTT against Gatad2b stands 0.236; under GGAGGAGUCUUGAAUCCAGTT against Yod1, -0.122.

In the case of CGUCCAUAGAACAAUUGCATT against Rnase12, the z-score was 2.82 (active). Take GCAUACCGGAUAAACUGAATT against Apoc1: the z-score is -0.916. In the case of CCCUUGAAGAUGAAACCAGTT against Smarca5, the z-score was -0.277.

Regarding GCCCAGAAAUAUAAUCAAATT against Bub1, the z-score was 2.17 (active). Take “GGAGACGAAUCCUUUCAGUTT against Mis12”: the z-score is 0.476.

Turning to GGUUGUAAGGAACUCUUGGTT against Slc22a29, the z-score was -0.628. With GACCAGAAAUUUAAGUGCUTT against Dnajc30, the z-score is 1.5. Under CCUGUCUUUAGUGGACUUUTT against Olfr1453 stands 0.22; under GGCUGACAAGAGAUUUAAATT against 4930430F08Rik, -0.703; under GGAACCUCUUGGACAAAGATT against Cpne5, 2.17 (active). For the sequence GGCUAUGCACUACUCAUUGTT against Galk1, the z-score was -0.607. As for CGGGUUUAGGAGCAACCUUTT against Zdhhc4, the z-score is -3.02 (active). Under GGAGAGGGUCUUAGUCAGATT against Wasf1 stands 0.802; under GGUUCUUCCCACAGAAGACTT against Pggt1b, 0.176; under CCACUGAAGGAAGUUCGCUTT against Amer2, 0.21.

On to GGAGAAUCUUAGAGAUUAUTT against Pramel1, for which the z-score was 0.722. As for GUGGCAGCACGACCUAUUCTT against Alyref2, the z-score was -0.175. As to CGGGCUGAAUGUGUUUGUGTT against Slc10a4, the z-score was 2.62 (active). Under GCCGGGAGAAAUAAAUGGUTT against Mif stands -0.654; under GCUUACCCUGACUCCAAUUTT against Dhx33, -1.76. Under GGUCUCAAAGAAAUCUGUATT against Bcap29 stands -2.4 (active). For GGAGGAGUCCCAUAACUCATT against Cby2, the z-score was 1.05.

As for CCCUUUAAUACAUACAGUUTT against Mesp2, the z-score was 1.14. Turning to GCAAUUUUAGUUGGUGGAATT against Ddx24, the z-score was -0.112.

For the sequence CCGGUUGAGUUCACAGAAUTT against Atad3aos, the z-score was -2.44 (active).

GCCUUUACACUAAUGAUAATT against Cilp: the z-score was 0.455. For GGAGAAGAAGAAAAAGUCATT against BC005537, the z-score was -0.495. Regarding GGCCUUCCGCAUUUUAUCATT against Zfp729a, the z-score was 2.43 (active). As for GGAACAGAAACAAGGUUUUTT against Zfand2a, the z-score was 0.962. In the case of CCUUUGAACCUCUAACUUUTT against Xpnpep1, the z-score is 3.62 (active). In the case of GGAGAAAGGCAUCUUCAAATT against Spdef, the z-score is 0.0302. Under GCGAAAGCAGGAUACUCCUTT against Mtmr11 stands 1.01.

In the case of GCAACUCAACCUCAACCAUTT against Lrrc8e, the z-score was -0.597. Consider GGAGAUUUCCCGACUUAACTT against Tnip2, for which the z-score is 1.68. Under GGCAUGAGGGCAAAUGAAATT against 4933434M16Rik stands -0.707; under GGCUAUGGAAACCACCACATT against Nrg3, -1.21; under GUCACUGAAUUUCUCCUCUTT against Olfr104-ps, -2.28 (active). Under UAACUGGGCUCACGUUGACTT against Pou2f1 stands 0.47.

Regarding GUGCCUCUCAUCACUAUCUTT against Olfr571, the z-score is 0.501.

Regarding GGCAAAAUUAGCAUCAAAGTT against Slc22a3, the z-score is 0.577. Next, GGAUGGCAGCUUUGACCUUTT against Cdc42ep2: 0.566; GCUCAUCGGAGAGUUCUAUTT against Ube2h: 0.594.

As for GGAAAUGCGCCAUGAGUUGTT against Soga3, the z-score is -0.124. On to GGAAAUGCUCCUCUAGGAUTT against Ppcs, for which the z-score was 0.039.

As to GGCGUGAAAAUAGGAGAAUTT against Extl2, the z-score is -1.77. Regarding GCCUCUAUCUGUACUCUGGTT against Pdk2, the z-score was -0.944. For the sequence GGUCUCAUAGAGUGUUACUTT against Anapc7, the z-score is 4.38 (active). Consider GGUCGACAGACUCUUGCAUTT against Mylk3, for which the z-score was -0.982.

Turning to GGAGGCUUAUCCUAAAAAGTT against 6330444E15Rik, the z-score was -1.02. Next, GGUGCCUUCUGUAAACGAGTT against Foxc2: 2.81 (active).

For GGAGACACCAGACCAACAATT against Gm5458, the z-score is 0.242. Next, GCCGUAAGCUAGGAUCUGGTT against 1700065D16Rik: 0.787.

For the sequence CCAAGGCCAUCUCAUUUUCTT against Olfr749, the z-score was 0.511. Regarding CCCUGGUCGUCAUUUUCAATT against Morc2b, the z-score was 1.54. Regarding GGCCAGUGUGUGGUCUAAGTT against Cd1d2, the z-score was 1.89. As for GGAAAGUCAGGAUGAAUAUTT against Cst9, the z-score is 0.0511. Turning to GCUGCUCGUUAAAGCCGGATT against Ankrd6, the z-score was 2.92 (active).

The values above are taken from PubChem BioAssay AID1508600 (Functional Genomics Laboratory (NCATS/FGL), 2020).
